MLLE-PAM2 inh: inhibitors of PABP1 MLLE–PAM2 peptide binding, primary screen, biochemical, fluorescence polarization, FITC-PAM2, GST-MLLE. Polyadenylate-binding protein 1 (Homo sapiens), P11940. inhibition, % at 20 µM. 360,000 compounds, 0.36% hits. AID 588489, 2011; in the data active = inhibition above about 35%, passing the limit was not always enough
PABP polyA inh: PABP poly(A) RNA binding inhibitors, primary screen, biochemical, fluorescence polarization, uHTS | Polyadenylate-binding protein 1 (Homo sapiens), P11940 | calls only at 35 µM | 290,000 compounds, 1% hits | AID 2014, 2009;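 note: calls also rest on retests at 20 µM and on dose response follow-up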
eIF4H FP inh: human eIF4H binding inhibitors, primary screen, translation initiation inhibitor project, biochemical, uHTS, fluorescence polarization. 290,000 compounds, 0.94% hits. inhibition, % at 35 µM. eIF4H fluorescence polarization binding assay. Eukaryotic translation initiation factor 4H (Homo sapiens), Q15056;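 note: calls also rest on retests at 20 µM and on dose response follow-up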
EBV gp42 inh: Epstein-Barr virus gp42 inhibitors, primary screen, biochemical, uHTS, fluorescence polarization; Fluorescence polarization binding assay, mP read-out; inhibition, % (tested at 21.74 µM); 220,000 compounds, 0.42% hits; AID 1085, 2008; in the data active = inhibition above about 50%
Target sequence (Q1HVG2 whole entry, looked up): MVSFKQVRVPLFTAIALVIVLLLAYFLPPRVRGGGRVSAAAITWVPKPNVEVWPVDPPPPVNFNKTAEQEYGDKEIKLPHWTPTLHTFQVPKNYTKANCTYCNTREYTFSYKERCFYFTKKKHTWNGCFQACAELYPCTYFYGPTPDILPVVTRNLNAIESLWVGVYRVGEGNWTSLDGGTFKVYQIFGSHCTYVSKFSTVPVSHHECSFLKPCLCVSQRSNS
eIF4E-4G inh: eIF4E–eIF4G protein interaction inhibitors, primary screen, biochemical, uHTS, TR-FRET, eIF4GI fragment | Eukaryotic translation initiation factor 4E (Mus musculus) + Eukaryotic translation … | TR-FRET eIF4E-eIF4GI(517-606) binding, 2 h | inhibition, % at 21.7 µM | 220,000 compounds, 0.37% hits;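 active = inhibition above about 30%, limit read from the data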
Hits are given with their value; - = inactive; ? = inconclusive; . = no result shown; + = active, no number; [ ] = dose if it differs, or a comment. Hits are enriched below; roughly 1.7% of the tested compounds scored in any of these assays. Unless noted, the rule behind the calls is not given here.

SMILES	MLLE-PAM2 inh	PABP polyA inh	eIF4H FP inh	EBV gp42 inh	eIF4E-4G inh
Cc1noc(C)c1C(=O)OC(C)C(=O)NC(C)c1ccc(Cl)cc1Cl (configuration not stated)	-	.	.	.	.
CCOC(=O)C1Nc2ccc(C(=O)O)cc2C2C=CCC12 (configuration not stated)	50	+	96	.	.
CC1(C(=O)NS(=O)(=O)c2ccc(F)cc2F)CCN1C(=O)C1(c2ccc(Cl)cc2)CC1 (configuration not stated)	-	.	.	.	.
O=C(COC(=O)c1ccc2c(c1)C(=O)N(Cc1ccncc1)C2=O)Nc1cccc2ccccc12	-	-	-	-	-
Cc1ccc(NS(=O)(=O)c2ccc3[nH]c(=O)oc3c2)cc1Cl	-	.	.	.	.
COc1c2c(c3c(c1OC)c(=O)c1ccccc1n3C)OCO2	55	.	.	.	.
Cc1cc(C(=O)CSc2ncnc3ccccc23)c(C)n1C1CC1	-	.	.	.	.
CCCn1cnnc1CNC(=O)C1CCC(=O)N(CCc2ccc(OC)cc2)C1 (configuration not stated)	-	-	-	.	.
CCc1ccccc1N1C(=O)C(Cl)=C(N2CCOCC2)C1=O	-	-	-	.	.
CSc1ccc(CN(C)C(=O)c2cccc(S(=O)(=O)NCc3ccccc3)c2)cc1	-	+	-	.	.
N/C(=N\OC(=O)COc1ccc2ccccc2c1)c1cccnc1	-	-	-	-	-
Cc1ccc(NC(=S)NCCN(C2CCCCC2)C2CCCC2)cc1C	-	+	+	-	-
COc1ccc(-c2noc(CSc3nc(-c4ccccc4)cc(=O)[nH]3)n2)cc1	-	-	-	-	-
CC(=O)OC(COc1ccccc1)Cn1cnc2cc(C)c(C)cc21 (configuration not stated)	-	-	-	-	-
COc1ccc(N=Nc2[nH]c3ccc(C)cc3c2O)cc1	-	-	-	-	-
CCC(=O)N1CC2(CC(c3cccc(NC(=O)CC(c4ccccc4)c4ccccc4)c3)=NO2)C[C@H]1C(N)=O (some centres not stated)	-	-	-	-	-
O=C(CN1CCN(c2ccccn2)CC1)Nc1ccccc1	-	-	-	-	-
Cc1cc(C)c(C(O)c2ncc(-c3cccc(F)c3)[nH]2)c(C)c1 (configuration not stated)	-	.	.	.	.
COc1ccc(OC)c(/C=C2\SC(=S)N(Cc3cccnc3)C2=O)c1	-	-	?	142	-
O=C(/C=C/c1ccco1)Nc1ccccc1C(=O)Nc1cccc(C(=O)O)c1	-	+	?	-	-
CCc1cc(C(=O)c2ccccc2OC)c(N)s1	37.4	-	-	-	-
O=C(c1ccccc1)N(c1ccccc1)c1nccc2ccccc12	-	.	.	.	.
CCOC(=O)c1c(CSc2ccccc2)n(C)c2ccc(O)c(CN3CCOCC3)c12	-	-	-	-	-
COc1ccc(Cn2c3nc4ccccc4nc3c3c(=O)n(Cc4ccco4)c(C)nc32)cc1	.	+	54	.	.
CC1=CC(C)(C)[N+](C)(C)c2ccc(C)cc21	-	+	-	-	-
SMILES	MLLE-PAM2 inh	PABP polyA inh	eIF4H FP inh	EBV gp42 inh	eIF4E-4G inh
CCOc1ccc(N2C(=O)S/C(=C\c3cccn3C)C2=O)cc1	-	-	-	-	-
CCC1CCCCN1C(=O)c1sc2ncnc(N(CC)CC)c2c1C (configuration not stated)	-	-	-	-	-
COC(=O)c1sccc1NC(=S)Nc1cc(C)cc(C)c1	38	-	-	-	-
O=C(CNc1ccccc1)N/N=C/c1cn(-c2ccccc2)nc1-c1ccccc1	-	+	+	-	-
CCOc1ccc(N(CC(=O)NC2CCCCC2)C(=O)CNC(=O)c2cccs2)cc1	-	-	-	.	.
COc1ccc(OC(=O)N(C)C[C@@H]2OCc3cn(nn3)CCCC(=O)N([C@@H](C)CO)C[C@H]2C)cc1	-	.	.	.	.
COc1ccc(NS(=O)(=O)c2cccc(C(=O)NNC(=O)c3cccn3C)c2)cc1	-	-	74.0	.	.
Cc1ccc2sc(C)[n+](CCCS(=O)(=O)[O-])c2c1	-	-	-	-	-
CC(=O)Nc1ccc(S(=O)(=O)/N=C2/NC(=O)/C(=C\c3ccco3)S2)cc1	-	+	88.3	-	-
Cn1ncc2nc[nH]c(=O)c21	-	+	?	-	-

High-throughput results as filed in PubChem.
